In the library only some 0.5% were active in any assay of this set; here they are far more common.
TRPV1 ag: activates the human vanilloid receptor TRPV1; Q8NER1; TRPV1-expressing cells, Fluo-8 calcium influx, agonist mode; activation, % at 8.33 µM; 0.19% of 320,000 active; AID 540275; in the data active = activation above about 80%; inconclusive = between about 30% and that limit
Target sequence (Q8NER1 whole entry, looked up): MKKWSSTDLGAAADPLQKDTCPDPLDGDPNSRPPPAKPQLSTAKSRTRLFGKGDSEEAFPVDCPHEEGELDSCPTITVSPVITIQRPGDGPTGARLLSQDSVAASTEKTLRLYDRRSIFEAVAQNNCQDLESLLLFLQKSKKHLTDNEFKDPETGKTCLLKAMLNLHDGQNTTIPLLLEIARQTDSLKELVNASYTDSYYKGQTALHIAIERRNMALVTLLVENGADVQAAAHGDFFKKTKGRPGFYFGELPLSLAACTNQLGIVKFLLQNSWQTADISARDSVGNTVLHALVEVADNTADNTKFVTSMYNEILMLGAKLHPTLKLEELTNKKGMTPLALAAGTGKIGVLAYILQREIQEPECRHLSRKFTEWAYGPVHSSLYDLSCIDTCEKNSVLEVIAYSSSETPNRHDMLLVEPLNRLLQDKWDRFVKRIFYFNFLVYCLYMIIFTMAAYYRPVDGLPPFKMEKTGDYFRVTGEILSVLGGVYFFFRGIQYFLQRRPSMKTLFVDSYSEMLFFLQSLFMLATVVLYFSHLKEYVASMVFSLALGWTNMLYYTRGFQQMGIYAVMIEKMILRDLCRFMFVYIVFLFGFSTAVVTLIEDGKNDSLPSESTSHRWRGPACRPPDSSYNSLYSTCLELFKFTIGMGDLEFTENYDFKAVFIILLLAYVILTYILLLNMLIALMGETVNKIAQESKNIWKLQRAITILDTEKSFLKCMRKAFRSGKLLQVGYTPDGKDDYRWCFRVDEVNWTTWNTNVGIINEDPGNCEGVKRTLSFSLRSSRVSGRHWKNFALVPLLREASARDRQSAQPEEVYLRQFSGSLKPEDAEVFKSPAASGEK
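TRPV1-expressing cells were cultured overnight at 35.5C and loaded with Fluo-8 calcium dye for 40 to 90 min at room temperature. After a 10 s baseline, compound was added and calcium influx was read kinetically for 3 min (ex 480/em 520 nm).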
RGS4 inh: inhibitors of human regulator of G protein signaling 4; Transcreener GDP fluorescence polarization, RGS4-accelerated GTP hydrolysis; 0.039% of 390,000 active; Potency, µM (series often up to 114 µM), hits mostly inhibitors; AID 504845; P49798; also: nearly all actives have a fitted effect of over 75% in size
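MLSMR compounds (23 nl, pin-transferred) preincubated 10 min at room temperature with a 500nM (2x) first reagent, then RGS4 at 900nM (2x) plus Transcreener GDP mix added; fluorescence polarization (620/688 nm) read before and after 90 min at 30 °C.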
TRPML1 agonist: agonists of human TRPML1 channel. TRPML1-expressing cells, Ca2+ dye fluorescence, FDSS. activation, % (test concentration not listed). 0.12% of 410,000 active. AID 624414; in the data active = activation above about 50%; inconclusive = mostly about 30% to 49%
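TRPML1-DL cells, Tet-induced overnight (~16 h, 37 degrees C), loaded 45-90 min at room temperature with Ca8 no-wash calcium dye plus quencher. FDSS fluorescence: 10 s baseline, compound pin-transfer, 110 s agonist read, then EC80 54-4 (4uM final) and 110 s antagonist read.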
TRPV1 potentiator: human TRPV1 potentiation; Q8NER1; TRPV1-expressing cells, Fluo-8 calcium influx, capsaicin EC20 potentiation; 0.02% of 320,000 active; potentiation, % at 8.33 µM; AID 540277; in the data active = potentiation above about 80%; inconclusive = between about 30% and that limit
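TRPV1-expressing cells were cultured overnight at 35.5C and loaded with Fluo-8 calcium dye for 40 to 90 min at room temperature. After a 10 s baseline, compound was added and calcium influx was read kinetically for 3 min (ex 480/em 520 nm).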
AT treatment: potential ataxia-telangiectasia treatment | F2112 A-T fibroblasts, KAP-1 phosphorylation AlphaLISA; neocarzinostatin DNA damage 30 min before lysis | Potency, µM (titrated, usually from 57.5 µM), actives largely listed as activators | 0.19% of 320,000 active; also: nearly all actives have a fitted effect of over 45% in size
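ATM-like activity read as KAP-1 phosphorylation via AlphaLISA donor/acceptor antibody pairs after lysis and 6 hr at 25C. Cells were ATM-null patient fibroblasts (F2112, hTERT), dosed 60 min, then exposed to the DSB inducer NCS for 30 min.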
TRPML1 blocker: human mucolipin-1 channel inhibition | activity change, negative = inhibition, % (test concentration not listed) | TRPML1-inducible cells, Ca2+ dye fluorescence, FDSS; hits give low values; inhibition of EC80 agonist-evoked calcium signal | AID 624415 | Q9GZU1 | 0.02% of 390,000 active; in the data active = activity change below about -50%; inconclusive = between about -30% and that limit;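 also: stimulus is agonist 54-4 at its EC80 concentration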
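TRPML1-DL cells, Tet-induced overnight (~16 h, 37 °C) at 1,500 cells/well, were loaded with Ca8 no-wash dye plus quencher for 45-90 min at room temperature. Compounds were pinned during FDSS kinetic reading; agonist 54-4 at EC80 (4 uM final) then added.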
Large screens that a line does not name were inactive; ! = not confirmed by another sample. Unless noted, calls follow the shape of the dose curve; as a rule, active = well fitted curve in the direction sought with a large enough effect; inconclusive = small, poorly fitted or top-dose-only effect, or another doubt; inactive = no such curve, though single readings can be large; an effect the other way counts as inactive or inconclusive.

CC(C)C(=O)Nc1ccc(C(=O)CN2C(=O)NC3(CCOc4ccccc43)C2=O)cc1 (stereo unspecified)	TRPV1 ag 91
CCOc1ccc(OCC)c(NC(=O)CN(C)S(=O)(=O)c2ccc3[nH]c(=O)oc3c2)c1	none (no result: TRPV1 ag, TRPV1 potentiator, AT treatment)
CC(=O)c1ccc(N2CCN(C(=O)Nc3ccc(C)cc3)CC2)cc1	TRPV1 ag 94
N=c1sccn1CC(=O)NCCc1ccc(Cl)cc1Cl	none
CC(=O)c1ccc(NC(=O)C2CCN(S(=O)(=O)c3ccc4[nH]c5c(c4c3)CCCCC5)CC2)cc1	none (no result: TRPV1 ag, TRPV1 potentiator, AT treatment)
COC(=O)N1CCN(c2ccc(C)cc2)C(C)C1 (stereo unspecified)	TRPV1 ag inconclusive
CSCc1ccc(C(=O)N2CCCC(Nc3ccc(F)cc3)C2)o1 (stereo unspecified)	TRPV1 ag 84.0
O=C1OC2(c3ccccc31)c1cc(I)c(O)c(I)c1Oc1c2cc(I)c(O)c1I	TRPV1 ag 88 (no result: RGS4 inh, TRPML1 agonist, TRPML1 blocker)
O=C(O)c1ccccc1NS(=O)(=O)c1cccc(-n2sc3ccccc3c2=O)c1	none
O=C(Nc1ccc(Cl)cc1)c1ccc2ncsc2c1	TRPV1 ag inconclusive, RGS4 inh inconclusive
Cc1cccc(NC(=O)/C(C#N)=C/c2ccc(F)cc2)n1	TRPV1 potentiator inconclusive, AT treatment 0.71µM
N#C/C(=C/c1ccc(N2CCCCC2)o1)C(=O)Nc1ccc2ccccc2c1	TRPV1 ag inconclusive, TRPML1 agonist 51
O=c1c(CN2CCN(c3cccc(Cl)c3)CC2)coc2c(Cl)cc(Cl)cc12	none
Cc1ccc2nc(-c3cccc(-c4cccc(Cl)c4)c3)c(NCc3ccccc3)n2c1	TRPV1 ag inconclusive, AT treatment inconclusive
CCOCCCn1c(=S)[nH]c2cc(C(=O)NCCCN(CC)CC)ccc2c1=O	TRPV1 potentiator 105
Cc1ccc(S(=O)(=O)c2c(N)n(Cc3ccco3)c3nc4ccccc4nc23)cc1C	none
O=c1c2cc(Br)ccc2nc(-c2ccc(Cl)cc2)n1O	none
Cc1nc(N2CCCCC2)c2c(C)c(C(=O)Nc3ccccc3C(F)(F)F)sc2n1	TRPV1 ag 89
COc1cccc(CN(CC2CCCO2)S(=O)(=O)c2ccc(S(=O)(=O)N(C)C)cc2)c1 (stereo unspecified)	TRPML1 agonist 86.9
COc1ccc(OC)c(N(/C(N)=N/c2nc(C)cc(C)n2)S(=O)(=O)c2ccc(NC(C)=O)cc2)c1	none
Cc1ccc(NC(=O)C2CCN(S(=O)(=O)c3c(C)noc3/C=C/N(C)C)CC2)cc1	TRPV1 potentiator inconclusive
COc1cccc(CNC(=O)CCn2ccc3cc(S(=O)(=O)N4CCCC4)ccc32)c1	TRPV1 ag 89.2
CCC(C)Sc1cccc(-c2nc3ccc(C)cn3c2NCc2ccccc2)c1 (stereo unspecified)	AT treatment 22.4µM
COc1ccc(NC(=O)/C(C#N)=C\c2ccc(N3CCOCC3)o2)cc1	TRPV1 ag inconclusive, TRPML1 agonist 65
Fc1ccc(C2=CC(c3ccco3)n3ncnc3N2)cc1 (stereo unspecified)	TRPV1 ag inconclusive
OC(CN1CCNCC1)Cn1c2ccccc2c2ccccc21 (stereo unspecified)	none
O=C(/C=C/c1cccc2ccccc12)N1CCOCC1	TRPV1 ag 91.9
C1=C(c2ccc(-c3ccccc3)cc2)Nc2ncnn2C1c1ccco1 (stereo unspecified)	RGS4 inh inconclusive, TRPML1 agonist 69
NS(=O)(=O)c1ccc(N2N=C(c3ccccc3)CC2c2cccc(Br)c2)cc1 (stereo unspecified)	none (no result: TRPV1 ag, TRPV1 potentiator)
CCCCCCCCNC(=O)/C(C#N)=C/c1ccccc1[N+](=O)[O-]	TRPV1 potentiator inconclusive, AT treatment 25.1µM
O=C(/C=C\c1cn(-c2ccccc2)nc1-c1ccc2c(c1)OCCO2)N1CCOCC1	TRPV1 ag 115.0
N#C/C(=C\c1ccc(O)c(O)c1)C(=O)NCCCCc1ccccc1	none (no result: TRPV1 ag, TRPML1 agonist, TRPV1 potentiator, AT treatment, TRPML1 blocker)
O=C(Nc1ccc(Oc2ccsc2C(=O)O)cc1)c1ccccc1	none
Cc1cc2c(c(=O)o1)C(c1ccc([N+](=O)[O-])o1)C(C#N)=C(N)O2 (stereo unspecified)	RGS4 inh inconclusive, AT treatment 31.6µM
c1ccc(CCc2ccccc2-c2nc(-c3cccnc3)no2)cc1	AT treatment 40µM
COc1ccc(-c2cc(C(F)F)n3ncc(C(=O)Nc4c(C)n(C)n(-c5ccccc5)c4=O)c3n2)cc1	none
N#C/C(=C\c1ccc(O)c(O)c1)C(=O)NCCc1ccccc1	RGS4 inh 19µM!
N#C/C(=C\c1ccc(N2CCOCC2)o1)C(=O)Nc1ccc(O)cc1	none
CS(=O)(=O)N(CC(=O)N1CCN(c2ccc(F)cc2)CC1)c1cccc(Cl)c1	none (no result: AT treatment)
COc1ccc(-c2sc3ccccc3c2C#CC2(O)CCCCC2)cc1	AT treatment 31.6µM
C#CCCOC(=O)N1C2=NC(C(=O)OC)=C(C(=O)OC)[C@@H]3N(CC=C)c4ccccc4[C@]23C[C@H]1C(=O)OC	none
O=C(CCNC(=O)c1ccc([N+](=O)[O-])cc1)NCCC1=CCCCC1	none
NC1=NC(=O)/C(=C/c2cn(CCC(=O)O)nc2-c2ccc(F)cc2)S1	none
Cc1cccc(N2CCN(C(=O)c3ccccn3)CC2C)c1 (stereo unspecified)	TRPV1 ag inconclusive
Cn1nnc2c(N3CCN(c4cccc(C(F)(F)F)c4)CC3)ncnc21	none (no result: TRPV1 ag, TRPV1 potentiator, AT treatment)
Cc1ccccc1NC(=O)CSc1nc(=O)n(CCN2CCOCC2)c2c1CCCC2	none
COc1ccc(-n2c(C)c(C)c3c(NCCN(C)C)ncnc32)cc1	AT treatment 7.08µM (no result: TRPML1 agonist, TRPML1 blocker)
O=C(c1ccco1)N(Cc1ccco1)Cc1cc2ccccc2[nH]c1=O	none
CCOC(=O)c1sc(NC(=O)Cn2nnc3sc4c(c3c2=O)CCCC4)nc1C	none
O=C(Nc1ccc(C(=O)NCc2ccc(F)cc2)cc1)C1=CSCCO1	none
O=S(=O)(c1ccc(S(=O)(=O)N(Cc2ccco2)Cc2ccccc2Cl)cc1)N1CCCC1	none
CC(C)CCN1CCN(Cc2nc(-c3ccccc3)cs2)CC1CCO (stereo unspecified)	none
CC(=O)c1ccc(NC(=O)c2ccc3snnc3c2)cc1	TRPV1 ag inconclusive
CCN(CC)c1ccc(C(=O)NNC(=O)CCl)cc1	TRPV1 potentiator 123
CCCCn1c(=O)[nH]c2nc3cc(N)ccc3nc2c1=O	TRPV1 ag inconclusive, RGS4 inh inconclusive, TRPML1 agonist 73.7
CC(C)OCCCNc1ncnc2c1nc1n2CCCC1	none
CCCC(=O)Nc1cccc(-c2nc3cc(C)c(C)cc3o2)c1	none
O=C(N[C@@H](Cc1ccccc1)C(=O)CCl)OCc1ccccc1	RGS4 inh 3.4µM, AT treatment inconclusive
O=C1c2ccccc2CN1CCSC(=S)N1CCSCC1	TRPV1 ag 90 (no result: RGS4 inh, TRPML1 agonist, TRPML1 blocker)

Bioassay records from PubChem BioAssay.
